# Results from PubChem BioAssay (Tox21).
# A number with no mark means an inactive call. Activity calls are given as the source filed them. Calls follow the shape of the dose curve; as a rule, active = well fitted curve in the direction sought with a large enough effect in the repeat runs; inconclusive = weak or mixed curves; inactive = flat fitted curve, though single readings scatter.
# Test: qHTS assay to test for compound auto fluorescence at 590 nm (red) in HEK293 cell free culture (AID 720683)
# Details: cell-free medium autofluorescence, Ex540/Em590 red; series mostly up to 46 µM; fluorescence, % of fluorescent control: at the top concentration
# From the text: U.S. Tox21 Program National Center for Advancing Translational Sciences [NCATS] NIH Chemical Genomics Center [NCGC] U.S. Environmental Protection Agency [EPA] National Institutes of Environmental Health Sciences [NIEHS] National Toxicology Program [NTP] U.S. Food and Drug Administration [FDA] Tox21 Assay Overview: Compound auto fluorescence often interferes with screening of the compound library against various biological targets and signaling pathways. Some of these compounds may have fluorophoric properties. Such properties may interfere with the assay outputs resulting in false positives and/or negatives. To decrease such complications and ensure the compound activities are relevant in terms of biological response, the Tox21 10K compound library was screened for auto fluorescence. From the fluorophores used as reporter signals in our screening assays, the auto fluorescence equivalencies of compounds against three fluorophores have been evaluated: Triamterene, Fluorescein and Rose Bengal sodium for blue, green and red fluorescence, respectively. The fluorescence intensities were measured using Excitation/Emission wavelengths at 405/460nm, 485/535nm and 540/590nm for blue, green and red labels, respectively. This assay includes the red fluorescence data.
# Tox21 Assay Protocol Summary: 5 uL of culture medium (DMEM containing 10% FBS) per well was dispensed into black wall/clear bottom 1536-well plates using a Multidrop Combi Dispenser (ThermoFisher Scientific, Waltham, MA). After 23 nL compound or DMSO vehicle was transferred into assay plate by a pintool work station (Kalypsys, San Diego, CA), fluorescence intensities in the assay plates were measured by an Envision (PerkinElmer, Shelton, CT) plate reader using three labels for measuring blue, green and red fluorescence at […] 460, 535 and 590nm respectively.
# % is scaled to controls: 0 for no effect and ±100 for the full control effect.
SMILES,outcome,"fluorescence, % of fluorescent control"
O=C(O)/C=C/C(=O)O,inactive,–
CCC1C(C)=NN=C(c2ccc(OC)c(OC)c2)c2cc(OC)c(OC)cc21 (stereo not given),–,-0.189%
C[C@H]1CC[C@]2(NC1)O[C@H]1C[C@H]3[C@@H]4CC[C@H]5C[C@@H](O)CC[C@]5(C)[C@H]4CC[C@]3(C)[C@H]1[C@@H]2C,–,-0.583%
C[C@]12CC[C@H](OS(=O)(=O)O)CC1=CC[C@@H]1[C@@H]2CC[C@]2(C)C(=O)CC[C@@H]12,–,0.48%
CCN(CC)C(=O)N[C@H]1C[C@@H]2c3cccc4[nH]cc(c34)C[C@H]2N(C)C1,–,-0.284%
C[C@@H]1[C@H](O)[C@@H](C)/C=C/C=C/CC/C=C/C=C/C=C/C=C/[C@H](O[C@H]2O[C@@H](C)[C@H](O)[C@@H](N)[C@H]2O)CC2O[C@](O)(C[C@@H](O)[C@H](O)CC[C@@H](O)C[C@@H](O)C[C@@H](O)CC(=O)O[C@H]1C)C[C@H](O)[C@H]2C(=O)O,–,-0.139%
CCC1(c2ccccc2)C(=O)NC(=O)N(C(=O)c2ccccc2)C1=O (stereo not given),–,0.346%
CCN1C[C@]2(COC)[C@H](O)C[C@H](OC)[C@@]34[C@@H]5C[C@@]6(O)[C@H](OC(=O)c7ccccc7)[C@@H]5[C@@](OC(C)=O)([C@@H]([C@H](OC)[C@H]23)[C@@H]14)[C@@H](O)[C@@H]6OC,–,0.0158%
COc1cc(OC)c(OC)cc1C=O,–,-0.476% [at 91.3 µM]
CC(C)NC(C)Cc1ccc(I)cc1 (stereo not given),–,-0.0956%
O=C(O)CCCO,–,-0.0747% [at 95.7 µM]
Oc1cccc[c]1[Hg][Cl],–,0.347%
CCCCCCCCCC(=O)O[C@H]1CC[C@H]2[C@@H]3CCC4=CC(=O)CC[C@]4(C)[C@H]3CC[C@]12C,–,-0.226%
CN=C1CN(O)C(c2ccccc2)=c2cc(Cl)ccc2=N1,inactive,–
CCOC(=O)C(O)(c1ccc(Cl)cc1)c1ccc(Cl)cc1,inactive,–
CC[C@H]1[C@@H]2C[C@H]3[C@@H]4N(C)c5ccccc5[C@]45C[C@@H](C2[C@H]5O)N3[C@@H]1O (stereo not given in full),–,-0.293% [at 18.6 µM]
O=[N+]([O-])c1c(Cl)c(Cl)cc(Cl)c1Cl,–,-0.848% [at 91.3 µM]
CCOC(=O)C1(c2ccccc2)CCCN(C)CC1 (stereo not given),–,-0.145%
N#CC(C#N)=Cc1cc(O)c(O)c(O)c1,–,0.119%
ClC1=C(Cl)[C@]2(Cl)[C@@H]3[C@@H](Cl)[C@H]4O[C@H]4[C@@H]3C1(Cl)C2(Cl)Cl,–,-0.195% [at 91.3 µM]

SMILES,outcome,"fluorescence, % of fluorescent control"
COc1ccc(OC)c([C@@H](O)[C@H](C)N)c1,–,-0.658%
CN(C)[C@H](Cc1ccccc1)c1ccccc1,–,-0.78%
CCCCc1ccc(C(=O)O)nc1,–,0.409%
Cc1ccccc1-n1c(CF)nc2ccc(N)cc2c1=O,–,-0.457%
O=C(C[C@@H]1NCCC[C@H]1O)Cn1cnc2cc(Br)c(Cl)cc2c1=O,–,-0.208%
CC(=O)O[C@H]1CC[C@H]2[C@@H]3CCC4=CC(=O)CCC4=C3C=C[C@]12C,–,0.0868%
C[C@]12CCC(=O)C[C@@H]1CC[C@@H]1[C@@H]2CC[C@@]2(C)[C@H]1CC[C@]2(C)O,–,-0.486%
CCc1cc(OC)c(C[C@@H](C)N)cc1OC,–,0.367% [at 95.7 µM]
CC(N)Cc1ccc2c(c1)OCO2 (stereo not given),–,0.194%
c1ccc2c(c1)Sc1ccccc1N2CC1CN2CCC1CC2 (stereo not given),–,-0.0614%
CN[C@@H]1C[C@@H](c2ccc(Cl)c(Cl)c2)c2ccccc21,–,-0.0969%
O=[N+]([O-])c1cc(I)c(O)c(I)c1,–,-0.0371%
COc1cc(C[C@H](C)N)c(OC)cc1C,–,0.0761% [at 95.7 µM]
COC(COC(N)=O)C1=C(N2CC2)C(=O)C(C)=C(N2CC2)C1=O (stereo not given),–,-0.0339%
O=C1CN(O)C(c2ccccc2)=c2cc(Cl)ccc2=N1,–,-0.494%
CCCCNCC(O)c1ccc(O)cc1 (stereo not given),–,0.207%
CC(=O)OCC(=O)[C@H]1CC[C@H]2[C@@H]3CC[C@H]4C[C@H](O)CC[C@]4(C)[C@H]3C(=O)C[C@]12C,–,-0.177% [at 18.6 µM]
O=[N+]([O-])c1ccccc1Cl,–,-0.0255% [at 91.3 µM]
CCN(CC)CCO[C@H]1CC[C@@]2(C)C(=CC[C@@H]3[C@@H]2CC[C@]2(C)C(=O)CC[C@@H]32)C1,–,0.174%
O=C(CCl)c1ccc(Oc2ccc(C(=O)CCl)cc2)cc1,–,0.0132%
